# Data: the supplement of paper PMC10037445
# “And” between values parts separate entries of the source, which are not always exact repeats. Equal values may be shown once. Whole data set: some 2,900 compounds, median “NF-kB SEAP reporter activity, fold change vs agonist alone” near 0.99, cut for the highest 2% near 2.6. For the sample, the highest values were picked, then their nearest neighbours and some compounds at random.
# What was measured:
# RAW-Dual [1] = experiment: NF-kB SEAP reporter activity, fold change vs agonist alone; higher = enhanced NF-kB activity; conditions: cytotoxicity flag (confluency mask): not cytotoxic
# Method in brief: (§1)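 Cytotoxic wells were those whose IncuCyte confluency was below 70% of agonist controls in both mask sets. The cells were RAW-Dual macrophages at 50,000 cells/well in DMEM on 384-well plates, dosed with 50 nL of library stock by pin tool, stimulated with a PRR agonist 1 h later, and kept at 37 °C, 5% CO2 for 20 hours. IRF and NF-κB reporter activity, as fold change over agonist-alone wells, came from supernatant read by QuantiLuc luminescence and QuantiBlue absorbance, respectively.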
# RAW-Dual [2] = experiment: NF-kB SEAP reporter activity, fold change vs agonist alone; cytotoxicity flag (confluency mask): not cytotoxic; higher = enhanced NF-kB activity
# Method in brief: as §1
# [3] = library stock concentration (final ~1000-fold dilution): 10 mM, agonist: Imiquimod (TLR7) […]
# [4] = library stock concentration (final ~1000-fold dilution): 10 mM, agonist: MPLA (TLR4) […]
# [5] = agonist: ODN 1826 (TLR9) 0.5 ug/mL
# [6] = agonist: Pam2CSK4 (TLR2/6) 0.1 ug/mL
# [7] = agonist: Pam3CSK4 (TLR2/1) 0.1 ug/mL
smiles,measurement,setting,value
O=C(O)c1ccc(O)c2ncccc12,NF-kB SEAP reporter activity,RAW-Dual [1]; [3],1.05
same,NF-kB SEAP reporter activity,RAW-Dual [1]; [4],1.03
O.c1cnc2c(c1)ccc1cccnc12 (library stock concentration (final ~1000-fold dilution): 10 mM),NF-kB SEAP reporter activity,RAW-Dual [2]; agonist: LPS (TLR4) 0.1 ug/mL,2.48
same,NF-kB SEAP reporter activity,RAW-Dual [2]; [5],1.17
same,NF-kB SEAP reporter activity,RAW-Dual [2]; [6],1.44
same,NF-kB SEAP reporter activity,RAW-Dual [2]; [7],2.06
O.c1cnc2c(c1)ccc1cccnc12,NF-kB SEAP reporter activity,RAW-Dual [1]; [3],2.78
same,NF-kB SEAP reporter activity,RAW-Dual [1]; [4],2.1
N#Cc1ncccn1,NF-kB SEAP reporter activity,"RAW-Dual [1]; library stock concentration (final ~1000-fold dilution): 2 mM, agonist: Imiquimod (TLR7) […]",1
same,NF-kB SEAP reporter activity,"RAW-Dual [1]; library stock concentration (final ~1000-fold dilution): 2 mM, agonist: MPLA (TLR4) […]",1
N#Cc1ncccn1 (library stock concentration (final ~1000-fold dilution): 2 mM),NF-kB SEAP reporter activity,RAW-Dual [2]; agonist: LPS (TLR4) 0.1 ug/mL,1.32
same,NF-kB SEAP reporter activity,RAW-Dual [2]; [5],1.02
same,NF-kB SEAP reporter activity,RAW-Dual [2]; [6],1.09
same,NF-kB SEAP reporter activity,RAW-Dual [2]; [7],1.05
O=C(O)c1ccc(O)c2ncccc12 (library stock concentration (final ~1000-fold dilution): 10 mM),NF-kB SEAP reporter activity,RAW-Dual [2]; agonist: LPS (TLR4) 0.1 ug/mL,1.21
same,NF-kB SEAP reporter activity,RAW-Dual [2]; [5],1.04
same,NF-kB SEAP reporter activity,RAW-Dual [2]; [6],0.998
same,NF-kB SEAP reporter activity,RAW-Dual [2]; [7],1.4
CCn1cc(C(=O)O)c(=O)c2cc(F)c(N3CCN(C)CC3)cc21.CS(=O)(=O)O.O.O (library stock concentration (final ~1000-fold dilution): 10 mM),NF-kB SEAP reporter activity,RAW-Dual [2]; agonist: LPS (TLR4) 0.1 ug/mL,1.38
same,NF-kB SEAP reporter activity,RAW-Dual [2]; [5],0.867
same,NF-kB SEAP reporter activity,RAW-Dual [2]; [6],1.01
same,NF-kB SEAP reporter activity,RAW-Dual [2]; [7],1.01
CCn1cc(C(=O)O)c(=O)c2cc(F)c(N3CCN(C)CC3)cc21.CS(=O)(=O)O.O.O,NF-kB SEAP reporter activity,RAW-Dual [1]; [3],0.752
same,NF-kB SEAP reporter activity,RAW-Dual [1]; [4],0.814
Cl.Cl.OC(CN1CCN(c2cccc(Cl)c2)CC1)C(c1ccccc1)c1ccccc1 (configuration not stated) (library stock concentration (final ~1000-fold dilution): 10 mM),NF-kB SEAP reporter activity,RAW-Dual [2]; agonist: LPS (TLR4) 0.1 ug/mL,0.841
same,NF-kB SEAP reporter activity,RAW-Dual [2]; [5],1.02
same,NF-kB SEAP reporter activity,RAW-Dual [2]; [6],0.761
same,NF-kB SEAP reporter activity,RAW-Dual [2]; [7],0.956
Cl.Cl.OC(CN1CCN(c2cccc(Cl)c2)CC1)C(c1ccccc1)c1ccccc1 (configuration not stated),NF-kB SEAP reporter activity,RAW-Dual [1]; [3],1.33
same,NF-kB SEAP reporter activity,RAW-Dual [1]; [4],1.04
CC(=O)OC1CC2CCC3C(CCC4(C)C3CC([N+]3(C)CCCCC3)C4OC(C)=O)C2(C)CC1N1CCCCC1 (configuration not stated) (library stock concentration (final ~1000-fold dilution): 10 mM),NF-kB SEAP reporter activity,RAW-Dual [2]; agonist: LPS (TLR4) 0.1 ug/mL,1.04
same,NF-kB SEAP reporter activity,RAW-Dual [2]; [5],1.02
same,NF-kB SEAP reporter activity,RAW-Dual [2]; [6],0.945
same,NF-kB SEAP reporter activity,RAW-Dual [2]; [7],1.01
CC(=O)OC1CC2CCC3C(CCC4(C)C3CC([N+]3(C)CCCCC3)C4OC(C)=O)C2(C)CC1N1CCCCC1 (configuration not stated),NF-kB SEAP reporter activity,RAW-Dual [1]; [3],0.939
same,NF-kB SEAP reporter activity,RAW-Dual [1]; [4],0.965
CCOC(=O)/C=C/c1ccc(O)c(O)c1 (library stock concentration (final ~1000-fold dilution): 10 mM),NF-kB SEAP reporter activity,RAW-Dual [2]; agonist: LPS (TLR4) 0.1 ug/mL,0.633 and 0.814
same,NF-kB SEAP reporter activity,RAW-Dual [2]; [5],0.407 and 0.651
same,NF-kB SEAP reporter activity,RAW-Dual [2]; [6],0.658 and 0.524
same,NF-kB SEAP reporter activity,RAW-Dual [2]; [7],0.563 and 0.481
NS(=O)(=O)NCCNc1nonc1C(=Nc1ccc(F)c(Br)c1)NO (library stock concentration (final ~1000-fold dilution): 10 mM),NF-kB SEAP reporter activity,RAW-Dual [2]; agonist: LPS (TLR4) 0.1 ug/mL,1.01
same,NF-kB SEAP reporter activity,RAW-Dual [2]; [5],0.936
same,NF-kB SEAP reporter activity,RAW-Dual [2]; [6],0.922
same,NF-kB SEAP reporter activity,RAW-Dual [2]; [7],0.961
NS(=O)(=O)NCCNc1nonc1C(=Nc1ccc(F)c(Br)c1)NO,NF-kB SEAP reporter activity,RAW-Dual [1]; [3],0.862
same,NF-kB SEAP reporter activity,RAW-Dual [1]; [4],0.907
CC(C)(C)NCC(O)COc1cccc2c1CCC(=O)N2.Cl (configuration not stated) (library stock concentration (final ~1000-fold dilution): 10 mM),NF-kB SEAP reporter activity,RAW-Dual [2]; agonist: LPS (TLR4) 0.1 ug/mL,1.11
same,NF-kB SEAP reporter activity,RAW-Dual [2]; [5],1.05
same,NF-kB SEAP reporter activity,RAW-Dual [2]; [6],1.04
same,NF-kB SEAP reporter activity,RAW-Dual [2]; [7],1.11
CCCC(=O)Nc1ccc(OCC(O)CNC(C)C)c(C(C)=O)c1.Cl (configuration not stated),NF-kB SEAP reporter activity,RAW-Dual [1]; [3],1
same,NF-kB SEAP reporter activity,RAW-Dual [1]; [4],1.08
CCN(CC)C(=O)Nc1ccc(OCC(O)CNC(C)(C)C)c(C(C)=O)c1.Cl (configuration not stated) (library stock concentration (final ~1000-fold dilution): 10 mM),NF-kB SEAP reporter activity,RAW-Dual [2]; agonist: LPS (TLR4) 0.1 ug/mL,3.5
same,NF-kB SEAP reporter activity,RAW-Dual [2]; [5],2.46
same,NF-kB SEAP reporter activity,RAW-Dual [2]; [6],1.6
same,NF-kB SEAP reporter activity,RAW-Dual [2]; [7],3.15
CCCC(=O)Nc1ccc(OCC(O)CNC(C)C)c(C(C)=O)c1.Cl (configuration not stated) (library stock concentration (final ~1000-fold dilution): 10 mM),NF-kB SEAP reporter activity,RAW-Dual [2]; agonist: LPS (TLR4) 0.1 ug/mL,1.54
same,NF-kB SEAP reporter activity,RAW-Dual [2]; [5],1.08
same,NF-kB SEAP reporter activity,RAW-Dual [2]; [6],1.11
same,NF-kB SEAP reporter activity,RAW-Dual [2]; [7],1.16
CCN(CC)C(=O)Nc1ccc(OCC(O)CNC(C)(C)C)c(C(C)=O)c1.Cl (configuration not stated),NF-kB SEAP reporter activity,RAW-Dual [1]; [3],2.4
same,NF-kB SEAP reporter activity,RAW-Dual [1]; [4],2.24
CC(C)(C)NCC(O)COc1cccc2c1CCC(=O)N2.Cl (configuration not stated),NF-kB SEAP reporter activity,RAW-Dual [1]; [3],1.02
same,NF-kB SEAP reporter activity,RAW-Dual [1]; [4],1.07
Cl.N=c1ccn2c(n1)OC1C(O)C(CO)OC12 (configuration not stated),NF-kB SEAP reporter activity,RAW-Dual [1]; [3],1.8
same,NF-kB SEAP reporter activity,RAW-Dual [1]; [4],1.42
Cl.N=c1ccn2c(n1)OC1C(O)C(CO)OC12 (configuration not stated) (library stock concentration (final ~1000-fold dilution): 10 mM),NF-kB SEAP reporter activity,RAW-Dual [2]; agonist: LPS (TLR4) 0.1 ug/mL,1.33
same,NF-kB SEAP reporter activity,RAW-Dual [2]; [5],1.89
same,NF-kB SEAP reporter activity,RAW-Dual [2]; [6],1.4
same,NF-kB SEAP reporter activity,RAW-Dual [2]; [7],1.83
Brc1ccc(CCCCn2ccnc2)cc1 (library stock concentration (final ~1000-fold dilution): 10 mM),NF-kB SEAP reporter activity,RAW-Dual [2]; agonist: LPS (TLR4) 0.1 ug/mL,0.672 and 0.736
same,NF-kB SEAP reporter activity,RAW-Dual [2]; [5],0.566 and 0.595
same,NF-kB SEAP reporter activity,RAW-Dual [2]; [6],0.493 and 0.552
same,NF-kB SEAP reporter activity,RAW-Dual [2]; [7],0.585 and 0.645
CN(C)C(=O)CCSC(SCCC(=O)O)c1cccc(C=Cc2ccc3ccc(Cl)cc3n2)c1 (configuration not stated) (library stock concentration (final ~1000-fold dilution): 10 mM),NF-kB SEAP reporter activity,RAW-Dual [2]; agonist: LPS (TLR4) 0.1 ug/mL,1.5
same,NF-kB SEAP reporter activity,RAW-Dual [2]; [5],1.12
same,NF-kB SEAP reporter activity,RAW-Dual [2]; [6],0.936
same,NF-kB SEAP reporter activity,RAW-Dual [2]; [7],0.945
CN(C)C(=O)CCSC(SCCC(=O)O)c1cccc(C=Cc2ccc3ccc(Cl)cc3n2)c1 (configuration not stated),NF-kB SEAP reporter activity,RAW-Dual [1]; [3],0.973
same,NF-kB SEAP reporter activity,RAW-Dual [1]; [4],1.05
Cc1cc(N2CCOCC2)cc2[nH]c(-c3c(NCC(O)c4cccc(Cl)c4)cc[nH]c3=O)nc12 (configuration not stated),NF-kB SEAP reporter activity,RAW-Dual [1]; [3],2.06
same,NF-kB SEAP reporter activity,RAW-Dual [1]; [4],0.802
